Results from PubChem BioAssay AID624002 (National Center for Advancing Translational Sciences (NCATS), 2012).
The other results are listed elsewhere or left out. Inconclusive results are not listed. Activity calls are given as the source filed them. Calls come from the whole dose curve; as a rule, active = well fitted inhibition curve with a large enough effect; inconclusive = small, poorly fitted or top-dose-only effect; inactive = no such curve, though single readings can be large or run the other way.

Biological target: Isocitrate dehydrogenase [NADP] cytoplasmic (Homo sapiens) (UniProt O75874)
Sequence (O75874 whole entry R132H, change not shown): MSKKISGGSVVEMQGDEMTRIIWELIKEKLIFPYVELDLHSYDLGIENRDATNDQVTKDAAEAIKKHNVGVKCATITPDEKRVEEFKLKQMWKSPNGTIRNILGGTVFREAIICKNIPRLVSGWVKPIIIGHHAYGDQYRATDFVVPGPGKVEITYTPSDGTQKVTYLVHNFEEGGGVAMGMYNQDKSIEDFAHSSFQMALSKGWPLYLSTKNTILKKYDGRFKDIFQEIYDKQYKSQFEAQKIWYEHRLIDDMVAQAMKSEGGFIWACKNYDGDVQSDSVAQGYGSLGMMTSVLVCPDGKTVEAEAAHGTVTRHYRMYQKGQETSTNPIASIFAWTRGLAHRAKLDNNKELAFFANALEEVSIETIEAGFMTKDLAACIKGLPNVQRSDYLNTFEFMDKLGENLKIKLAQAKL
Assay: qHTS for Inhibitors of mutant isocitrate dehydrogenase 1 (IDH1): Confirmation of Cherrypicks; note: nearly all actives have a fitted effect of over 50% in size
Conditions: IDH1 R132H enzyme, NADPH diaphorase/resazurin fluorescence; series mostly up to 76.6 µM; activity change, negative = inhibition: at the top concentration
Text: Malignant glioblastomas (WHO grade IV), including primary and secondary glioblastomas, are among the most lethal with a median survival of one year, and unfortunately they are also the most prevalent type of brain tumors. By and large the standard of care of gliomas remains the use of the oral alkylating agent temozolomide and radiotherapy following surgical tumor resection. There is an urgent unmet medical need for novel therapeutics for gliomas. IDH mutations occur in up to 70% of grade II-IV secondary glioblastomas, and IDH1 R132H is the most prevalent mutation. […] Wild-type IDH1 catalyzes the conversion of isocitrate to -ketoglutarate with the concomitant reduction of NADP+ to NADPH. In contrast, IDH1 R132H catalyzes the conversion of -ketoglutarate to 2-hydroxyglutarate (2-HG) with the concomitant oxidation of NADPH to NADP+ [5]. Recently, a second significant advancement for the field was the finding that IDH is an oncogene, and that its metabolic product 2-HG may contribute to the pathogenesis of IDH-mutated cancers. […] Although this link to cancer is tantalizing, the direct evidence of how 2-HG drives pathogenesis of gliomas and AML remains a subject of further research. The goal of this screen is to find small-molecule inhibitors of IDH1 R132H using a biochemical assay that measures substrate NADPH consumption through the use of a diaphorase/resazurin-coupled system. Inhibition of the IDH1 R132H enzymatic reaction leads to an increase in the amount of NADPH relative to a DMSO control and a concomitant increase in the fluorescence of the diaphorase/resazurin enzyme product resorufin at 590 nm. Compounds were screened as a concentration-titration series that ranged from 76 microM to 0.15 uM. NIH Molecular Libraries Probe Production Network [MLPCN] NIH Chemical Genomics Center [NCGC] MLSCN Grant: R03 DA032129 PI Name: Dr. Lenny Dang
Enzyme buffer was dispensed into black, solid 1536-well plates at 3 microL/well in 20 mM Tris buffer, pH 7.5, containing final concentrations of 10 mM MgCl2, 20 mM NaCl, 0.001% Tween20, 0.05% BSA, 2 mM beta-ME and 5.2 nM IDH1 R132H. Then, 23 nL of compounds or DMSO were delivered to each well using a pin tool. The inherent compound fluorescence was measured at this point at 590 nm on a ViewLux plate reader (Ex 525, Em 598, bodipy filter). The substrate buffer (3 uL; 20 mM Tris buffer, pH 7.5, containing final concentrations of 10 mM MgCl2, 20 mM NaCl, 0.001% Tween20, 0.05% BSA, 0.008 mM NADPH, and 1 mM a-ketoglutarate) was added to start the enzymatic reaction, and the plate was briefly spun at 270xg. After the reaction was allowed to progress for 80 minutes at room temperature, the remaining NADPH was detected with the diaphorase/resazurin-coupled system. Three microL of detection buffer (20 mM Tris buffer, pH 7.5, containing final concentrations of 10 mM MgCl2, 20 mM NaCl, 0.001% Tween20, 0.05% BSA, 0.53 uM diaphorase and 0.012 mM resazurin) was added, and after 5 minutes the fluorescence at 590 nm was measured on an Envision plate reader (Ex 544, Em 590, bodipy filter, 10 flashes). The %Activity was determined from the corrected fluorescence values. As no specific IDH1 R132H inhibitors have been identified in the literature, 1x (5.2 nM) and 0x IDH1 R132H enzyme controls (untreated) were included to normalize % Activity of identified inhibitors; 0x enzyme values corresponded to 100 % Activity (full inhibition), while 1x IDH1 R132H enzyme values were used to normalize 0 %A ctivity (no inhibition). Concentration-response curves were fitted to the signals arising from the resulting fluorescence. The concentration-response curves were then classified based on curve quality (r2), response magnitude and degree of measured activity, and compounds were subsequently categorized based on their curve class. […] Keywords: Isocitrate dehydrogenase, IDH1, IDH1 R132H, 2-HG, 2-hydroxyglutarate, AML, glioma, MLSMR, MLPCN, NIH Roadmap, qHTS, NCGC
Potency is the fitted concentration of half-maximal effect.

Potency, active:
COC(=O)c1cccc(N(C(=O)c2ccco2)C(C(=O)NC2CCCC2)c2ccco2)c1 (centres undefined) 22.4 µM
O=C(NC(Nc1nc2ccc([N+](=O)[O-])cc2s1)(C(F)(F)F)C(F)(F)F)c1ccccc1 3.55 µM
COC(=O)c1ccc(-c2c(-c3ccccc3)ncc3cc(OC)c(OC)cc23)cc1 12.6 µM
CCCNc1ncnc2c1c(-c1ccccc1)cn2-c1ccc(OCC)cc1 11.2 µM
Cc1nc(-c2ccc(Cl)cc2)sc1C(=O)CBr 44.7 µM
CCCOc1ccc(C2c3c(-c4ccccc4O)n[nH]c3C(=O)N2Cc2cccnc2)cc1 (centres undefined) 14.1 µM
COc1ccc(/C=N/Nc2cc(N3CCOCC3)nc(C)n2)c(OC)c1 15.8 µM
CCOC(=O)c1ccc(N2C(=O)c3n[nH]c(-c4ccco4)c3C2c2ccc(O)cc2)cc1 (centres undefined) 39.8 µM
CC(C)Nc1nc(N(c2ccccc2)c2ccccc2)nc(-n2ccnc2)n1 39.8 µM
CCCCOc1ccc(CN2C(=O)C(=O)c3cc(Br)cc(C)c32)cc1OC 22.4 µM
C(=N/Nc1cc(N2CCOCC2)nc(N2CCOCC2)n1)/c1ccccc1 39.8 µM
COc1cc(/C=C2/SC(=S)N(Cc3ccccc3)C2=O)cc(OC)c1O 39.8 µM
COc1cc2c(-c3ccc4c(c3)OCO4)c(-c3ccsc3)oc(=O)c2cc1OC 6.31 µM
CCC(C)(C)NC(=O)C(c1cccn1C)N(Cc1ccc(C)cc1)C(=O)Cn1nnc2ccccc21 (centres undefined) 25.1 µM
COc1ccc(/C=C2/SC(=O)N(CCCCCC(=O)Nc3ccccc3C(=O)O)C2=S)cc1 39.8 µM
N#CC1=C(N)C(C#N)(C#N)[C@H](c2ccsc2)[C@H]2COCC=C12 44.7 µM
COc1ccc(C(CCN(Cc2ccc(OC)c(OC)c2)C(=O)CCl)c2ccccc2)cc1 (centres undefined) 15.8 µM
CCOC(=O)c1oc2c(CN3CCN(CCO)CC3)c(O)c(CC)cc2c(=O)c1-c1nc2ccccc2s1 22.4 µM
CCCc1nc2c(c(=O)c3ccccc3n2C)c(=O)n1C1CCCCCC1 8.91 µM
Cc1ccc(-c2nn(-c3ccccc3)cc2/C=C2\SC(=S)N(CCCCCC(=O)O)C2=O)o1 22.4 µM
Cc1nc(C)c(C(=O)N(c2ccc(C)c(C)c2)C(C(=O)NCc2ccco2)c2ccccc2)s1 (centres undefined) 17.8 µM
Cc1ccc2nc(N3C(=O)C(O)=C(C(=O)c4ccco4)C3c3cccc(O)c3)sc2c1 (centres undefined) 28.2 µM
COc1cc(/C=C2/C(=O)ON=C2C)ccc1OCc1ccccc1F 44.7 µM
O=C1c2cccc3cccc(c23)C(=O)N1CCCCCc1n[nH]c(=S)o1 39.8 µM
Cc1cccc(N(C(=O)Cc2cccs2)C(C(=O)NC2CCCC2)c2ccsc2)c1 (centres undefined) 3.55 µM
CCCc1[nH]nc2c1C(c1ccc(OC)c(Cn3nc(C)c(Br)c3C)c1)C(C#N)=C(N)O2 (centres undefined) 31.6 µM
COc1ccc(Cl)cc1-n1c(=S)sc2c(=O)n(-c3ccc(F)cc3)c(SCC(=O)O)nc21 7.94 µM

Activity change, negative = inhibition, inactive:
CCCCC(=O)NC(c1ccc(OC)c(OC)c1)c1ccc2cccnc2c1O (centres undefined) -18.7%
Cn1c(COc2ccc(Cl)cc2)nc2ccccc2c1=O -16.1%
